# According to PubChem BioAssay (EPA / NIEHS):
# Several values for one entry are separate records, joined by “and”; a condition that tells them apart may be missing. Identical values can stand only once. Inconclusive results are not listed. Some compounds were tested as several samples or in several runs, with calls that do not always agree. Activity calls are given as the source filed them. How the source made its calls, unless noted: active means hit-call score of the fitted dose curve at least 0.9, where 1 is the maximum; inactive means score below 0.9.
# Columns and labels:
# [1] = target: Paired box protein Pax-6 (Homo sapiens) (UniProt P26367); assay: ATG_Pax6_CIS: Attagene CIS-FACTORIAL HepG2 Assay for human Paired Box 6 (PAX6) (AID 2282956); details: HepG2 CIS-FACTORIAL PAX6 reporter transcription, RNA readout; actives raise or lower the signal
# Summary of the method: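 Multiplexed cis-reporter HepG2 system; 24 h treatment; reporter mRNA read by RT-PCR/CE fluorescence; bidirectional fit vs DMSO.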
# [2] = ATG_PXRE_CIS: Attagene CIS-FACTORIAL HepG2 Assay for human Pregnane X Receptor Element (PXRE) (AID 2282957); details: HepG2 Attagene CIS-FACTORIAL PXRE reporter, mRNA; actives raise or lower the signal
# Summary of the method: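 HepG2 cells transiently transfected with cis-regulated multiple reporter transcription units; endogenous factor activity measured as reporter mRNA 24 h after dosing. RT-PCR, fluorescent primer extension, HpaI digestion, capillary electrophoresis; bidirectional fit versus DMSO baseline.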
# [3] = ATG_PPRE_CIS: Attagene CIS-FACTORIAL HepG2 Assay for human Peroxisome Proliferator-activated Response Element (PPRE) (AID 2282958); details: HepG2 PPRE cis-element reporter, Attagene transcription factor profiling; actives raise or lower the signal
# Summary of the method: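 PPRE activity in HepG2: transient cis-reporter transfection, 24 h compound incubation, reporter mRNA by RT-PCR and CE fluorescence; gain/loss fitted against DMSO.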
# [4] = ATG_RORE_CIS: Attagene CIS-FACTORIAL HepG2 Assay for human RAR-related Orphan Receptor Element (RORE) (AID 2282959); details: HepG2 Attagene cis-factorial RORE reporter, mRNA; actives raise or lower the signal
# Summary of the method: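 A 24-hour exposure of transfected HepG2 hepatoma cells precedes RNA isolation and reporter RT-PCR. Labeled products are digested with HpaI and resolved by capillary electrophoresis, with gain or loss of signal scored relative to DMSO.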
# [5] = ATG_Sox_CIS: Attagene CIS-FACTORIAL HepG2 Assay for human SRY-box transcription factor (SOX) (AID 2282960); details: HepG2 Attagene cis-factorial SOX reporter, mRNA; actives raise or lower the signal
# Summary of the method: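 HepG2, cis reporter units, 24 h exposure. Reporter mRNA: RT-PCR → FAM labelling → HpaI → CE fluorescence. Bidirectional fit vs DMSO.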
# [6] = target: Transcription factor Sp1 (Homo sapiens) (UniProt P08047); assay: ATG_Sp1_CIS: Attagene CIS-FACTORIAL HepG2 Assay for human Specificity Protein 1 (Sp1) (AID 2282961); details: HepG2 Sp1 cis-reporter transcription, actives raise or lower the signal
# Summary of the method: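 Liver-derived HepG2 cells, cis-element reporter library, 24 h treatment; RNA isolated, cDNA amplified with reporter-specific primers, FAM-labeled fragments sized on capillary analyzer. DMSO baseline, bidirectional curve fit.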
# [7] = ATG_SREBP_CIS: Attagene CIS-FACTORIAL HepG2 Assay for human Sterol Regulatory Element Binding (SREBP) (AID 2282962); details: HepG2 Attagene cis-factorial SREBP reporter, mRNA; actives raise or lower the signal
# Summary of the method: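 mRNA induction of transfected cis-promoter reporters in HepG2 cells, 24 h post-dose. Detection: RT-PCR with 6-FAM-labelled products, HpaI digest, capillary electrophoresis. DMSO served as negative control and baseline.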
# [8] = target: Signal transducer and activator of transcription 3 (Homo sapiens) (UniProt P40763); assay: ATG_STAT3_CIS: Attagene CIS-FACTORIAL HepG2 Assay for human Signal Transducer and Activator of Transcription 3 (STAT3) (AID 2282963); details: HepG2, Attagene cis-factorial STAT3 reporter transcription; actives raise or lower the signal
# Summary of the method: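 Endogenous STAT3-responsive cis-element activity was read in transiently transfected HepG2 cells after 24 h treatment. Reporter transcripts were quantified via RT-PCR and capillary electrophoresis, with DMSO as negative control and bidirectional curve fitting.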
# [9] = ATG_TA_CIS: Attagene CIS-FACTORIAL HepG2 Assay for human TA Basal Promoter (AID 2282964); details: HepG2 Attagene CIS-factorial TA basal promoter reporter; actives raise or lower the signal
# Summary of the method: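 Transient MRTU transfection of HepG2 preceded 24 h compound exposure. Reporter mRNA levels were then read by RT-PCR with capillary electrophoresis, and this background-control endpoint was fitted bidirectionally to DMSO.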
# [10] = ATG_TAL_CIS: Attagene CIS-FACTORIAL HepG2 Assay for human TAL Basal Promoter (AID 2282966); details: HepG2 Attagene cis-factorial TAL promoter reporter; actives raise or lower the signal;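 further: background control endpoint measuring basal TAL promoter reporter mRNA not a specific factor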
# Summary of the method: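 HepG2 cells were transiently transfected with promoter-driven multiplexed reporter units and dosed for 24 h. Reporter mRNA was measured by RT-PCR with capillary electrophoresis fluorescence; bidirectional fits used DMSO as baseline, serving as a background control.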
# [11] = ATG_TGFb_CIS: Attagene CIS-FACTORIAL HepG2 Assay for human Transforming Growth Factor (TGF) (AID 2282967); details: HepG2 Attagene CIS TGFb reporter, mRNA transcription; actives raise or lower the signal
# Summary of the method: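 After a 24-hour incubation with compound, transfected HepG2 cells were lysed for RNA; reporter cDNA was amplified, fluorescently end-labeled and separated by CE. DMSO served as baseline for bidirectional fits.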
# [12] = ATG_VDRE_CIS: Attagene CIS-FACTORIAL HepG2 Assay for human Vitamin D Receptor Element (VDRE) (AID 2282968); details: HepG2 VDRE cis-reporter transcription, actives raise or lower the signal
# Summary of the method: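 Reporter mRNA induction, quantified by capillary electrophoresis of fluorescently labelled RT-PCR products, was read 24 h after dosing HepG2 cells carrying transiently transfected cis-regulated reporter units; gain or loss relative to DMSO.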
# [13] = target: Nuclear receptor subfamily 1 group I member 3 (Homo sapiens) (UniProt Q14994); assay: ATG_CAR_TRANS: Attagene TRANS-FACTORIAL HepG2 Assay for human Constitutive Androstane Receptor (CAR) (AID 2282969; active means hit-call score of the fitted dose curve at least 0.9, where 1 is the maximum;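 further: activators raise reporter mRNA above DMSO so AC50 marks induction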); details: HepG2 Attagene TRANS-FACTORIAL CAR reporter
# Summary of the method: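 Readout is reporter mRNA induction, quantified by fluorescent primer extension and capillary electrophoresis after RT-PCR. Cells were HepG2 transiently carrying chimeric NR-Gal4 constructs with GAL4-UAS reporters, treated for 24 h; activity scored upward from DMSO.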
# [14] = target: Estrogen receptor (Homo sapiens) (UniProt P03372); assay: ATG_ERa_TRANS: Attagene TRANS-FACTORIAL HepG2 Assay for human Estrogen Receptor alpha (ERa) (AID 2282970; active means hit-call score of the fitted dose curve at least 0.9, where 1 is the maximum); details: HepG2 Attagene TRANS ERa GAL4 reporter, mRNA
# Summary of the method: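 HepG2 cells transiently transfected with multiplexed GAL4-UAS reporter units; ERa activity read via exogenous chimeric NR-Gal4 protein. After 24 hour compound exposure, reporter mRNA measured by RT-PCR with 6-FAM labelling and capillary electrophoresis; gain-of-signal fitted relative to DMSO.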
# [15] = target: X-box-binding protein 1 (Homo sapiens) (UniProt P17861); assay: ATG_Xbp1_CIS: Attagene CIS-FACTORIAL HepG2 Assay for human X-box Binding Protein 1 (XBP1) (AID 2282972); details: HepG2 XBP1 cis-element reporter, Attagene multiplex; actives raise or lower the signal
# Summary of the method: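 Fluorescence-labelled cDNA fragments from reporter transcripts, separated by capillary electrophoresis, give the signal. Source: HepG2 cells transfected with promoter-driven reporter units, harvested 24 h post-dose. DMSO served as reference for bidirectional curve fitting.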
# [16] = ATG_TCF_b_cat_CIS: Attagene CIS-FACTORIAL HepG2 Assay for human T-Cell-Factor with beta-catenin (TCF/b-cat) (AID 2282965); details: HepG2 TCF/beta-catenin cis-reporter transcription, actives raise or lower the signal
# Summary of the method: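 Endogenous transcription factor activity is captured through cis-promoter reporter constructs transiently introduced into human HepG2 liver cells. Induced reporter mRNA is measured after 24 h and fitted bidirectionally relative to DMSO.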
# [17] = ATG_GAL4_TRANS: Attagene TRANS-FACTORIAL HepG2 Assay for GAL4 (Internal Marker) (AID 2282976; active means hit-call score of the fitted dose curve at least 0.9, where 1 is the maximum); details: HepG2 Attagene TRANS GAL4 internal marker reporter
# Summary of the method: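 HepG2 cells transiently transfected with multiplexed GAL4-UAS reporter constructs were dosed for 24 h. Reporter mRNA was measured by RT-PCR, 6-FAM primer extension, HpaI digestion and capillary electrophoresis, and gain of signal was fitted relative to DMSO.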
# [18] = target: Steroid hormone receptor ERR1 (Homo sapiens) (UniProt P11474); assay: ATG_ERRa_TRANS: Attagene TRANS-FACTORIAL HepG2 Assay for human Estrogen-Related Receptor alpha (ERRa) (AID 2282971; active means hit-call score of the fitted dose curve at least 0.9, where 1 is the maximum); details: HepG2 Attagene TRANS reporter, ERRa transactivation
# Summary of the method: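 HepG2 cells transiently transfected with multiplexed GAL4-UAS reporter units reading chimeric ERRa-Gal4 activity; 24 h compound exposure. Reporter mRNA measured by RT-PCR, 6-FAM labelling, HpaI digest and capillary electrophoresis; gain of signal fitted versus DMSO baseline.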
# [19] = target: Estrogen-related receptor gamma (Homo sapiens) (UniProt P62508); assay: ATG_ERRg_TRANS: Attagene TRANS-FACTORIAL HepG2 Assay for human Estrogen-Related Receptor gamma (ERRg) (AID 2282977; active means hit-call score of the fitted dose curve at least 0.9, where 1 is the maximum;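 further: hits increase reporter signal over DMSO so potencies reflect activators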); details: HepG2 Attagene TRANS reporter, ERRg transactivation
# Summary of the method: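 HepG2 cells transiently transfected with multiplexed GAL4-UAS reporter units driven by chimeric NR-Gal4 proteins; 24 h exposure. Reporter mRNA quantified by RT-PCR, fluorescent labelling, HpaI digestion and capillary electrophoresis; gain of signal vs DMSO.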
# Chain of Transcription factor Sp1 (Homo sapiens) (P08047 whole entry, looked up, the tested form may be a part): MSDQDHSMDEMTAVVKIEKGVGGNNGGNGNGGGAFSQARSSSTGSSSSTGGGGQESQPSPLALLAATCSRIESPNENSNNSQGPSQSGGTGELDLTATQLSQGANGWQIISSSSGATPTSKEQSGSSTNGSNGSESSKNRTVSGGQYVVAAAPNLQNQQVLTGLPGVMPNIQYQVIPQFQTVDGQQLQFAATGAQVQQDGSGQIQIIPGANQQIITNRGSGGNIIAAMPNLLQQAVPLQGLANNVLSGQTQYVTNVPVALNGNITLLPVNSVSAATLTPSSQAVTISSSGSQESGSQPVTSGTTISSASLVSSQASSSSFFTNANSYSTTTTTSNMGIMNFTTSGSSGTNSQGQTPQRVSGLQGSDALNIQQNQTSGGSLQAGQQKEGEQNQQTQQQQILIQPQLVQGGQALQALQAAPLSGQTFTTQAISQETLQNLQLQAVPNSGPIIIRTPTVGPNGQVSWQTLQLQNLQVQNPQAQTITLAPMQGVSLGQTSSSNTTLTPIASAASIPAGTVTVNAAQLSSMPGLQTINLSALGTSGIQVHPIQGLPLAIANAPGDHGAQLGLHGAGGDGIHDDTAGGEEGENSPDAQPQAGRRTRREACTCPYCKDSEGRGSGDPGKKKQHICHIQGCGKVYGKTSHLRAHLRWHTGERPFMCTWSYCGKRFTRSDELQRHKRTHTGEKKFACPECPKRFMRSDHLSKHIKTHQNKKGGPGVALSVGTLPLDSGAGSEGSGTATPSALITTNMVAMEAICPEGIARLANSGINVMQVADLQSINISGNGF
# Chain of Estrogen receptor (Homo sapiens) (P03372 whole entry, looked up, the tested form may be a part): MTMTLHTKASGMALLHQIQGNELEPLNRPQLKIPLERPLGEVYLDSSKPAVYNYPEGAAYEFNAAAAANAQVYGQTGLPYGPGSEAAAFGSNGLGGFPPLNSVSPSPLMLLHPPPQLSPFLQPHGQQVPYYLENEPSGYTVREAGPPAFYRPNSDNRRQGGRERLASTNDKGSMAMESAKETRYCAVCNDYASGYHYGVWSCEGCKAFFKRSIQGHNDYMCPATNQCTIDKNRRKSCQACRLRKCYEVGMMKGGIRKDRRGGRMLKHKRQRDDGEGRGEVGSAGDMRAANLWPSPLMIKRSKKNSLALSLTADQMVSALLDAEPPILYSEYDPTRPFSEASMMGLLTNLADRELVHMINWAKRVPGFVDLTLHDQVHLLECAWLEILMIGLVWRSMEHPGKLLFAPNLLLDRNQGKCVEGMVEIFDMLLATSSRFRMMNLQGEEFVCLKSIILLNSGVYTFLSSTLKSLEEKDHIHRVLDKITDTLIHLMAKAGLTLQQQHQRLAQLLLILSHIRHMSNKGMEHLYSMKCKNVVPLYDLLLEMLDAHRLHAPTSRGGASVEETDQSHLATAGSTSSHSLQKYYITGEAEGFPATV
# Chain of Signal transducer and activator of transcription 3 (Homo sapiens) (P40763 whole entry, looked up): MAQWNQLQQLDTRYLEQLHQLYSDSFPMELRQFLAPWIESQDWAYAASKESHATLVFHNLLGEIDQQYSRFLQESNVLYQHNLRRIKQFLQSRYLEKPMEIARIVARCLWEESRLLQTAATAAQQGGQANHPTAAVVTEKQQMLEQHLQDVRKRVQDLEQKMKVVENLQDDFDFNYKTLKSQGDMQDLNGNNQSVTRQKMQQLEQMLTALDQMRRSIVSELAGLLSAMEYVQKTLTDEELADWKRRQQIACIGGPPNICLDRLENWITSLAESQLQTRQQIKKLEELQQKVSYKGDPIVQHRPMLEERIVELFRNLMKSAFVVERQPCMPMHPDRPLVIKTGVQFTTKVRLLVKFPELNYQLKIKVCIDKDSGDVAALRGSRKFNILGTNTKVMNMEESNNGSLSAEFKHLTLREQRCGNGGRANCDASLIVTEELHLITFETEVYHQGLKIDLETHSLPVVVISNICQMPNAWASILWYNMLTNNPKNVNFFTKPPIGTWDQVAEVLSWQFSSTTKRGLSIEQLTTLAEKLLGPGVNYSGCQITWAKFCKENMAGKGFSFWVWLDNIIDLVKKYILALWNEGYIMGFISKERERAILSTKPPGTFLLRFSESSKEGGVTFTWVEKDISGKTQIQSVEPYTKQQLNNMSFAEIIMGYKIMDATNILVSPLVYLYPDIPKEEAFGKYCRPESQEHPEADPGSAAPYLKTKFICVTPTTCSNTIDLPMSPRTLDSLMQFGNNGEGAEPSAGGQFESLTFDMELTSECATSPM
# Chain of Nuclear receptor subfamily 1 group I member 3 (Homo sapiens) (Q14994 whole entry, looked up, the tested form may be a part): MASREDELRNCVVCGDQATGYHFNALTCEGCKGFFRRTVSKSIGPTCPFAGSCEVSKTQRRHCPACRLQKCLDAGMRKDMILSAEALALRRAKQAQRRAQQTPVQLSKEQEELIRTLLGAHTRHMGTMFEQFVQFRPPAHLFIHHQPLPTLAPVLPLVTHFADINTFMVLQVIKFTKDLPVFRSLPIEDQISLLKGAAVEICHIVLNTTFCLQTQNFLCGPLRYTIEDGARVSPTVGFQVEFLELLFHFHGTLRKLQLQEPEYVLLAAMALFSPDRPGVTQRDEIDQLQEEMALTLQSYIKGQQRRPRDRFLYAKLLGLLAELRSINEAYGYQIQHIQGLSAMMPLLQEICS
# Chain of Steroid hormone receptor ERR1 (Homo sapiens) (P11474 whole entry, looked up, the tested form may be a part): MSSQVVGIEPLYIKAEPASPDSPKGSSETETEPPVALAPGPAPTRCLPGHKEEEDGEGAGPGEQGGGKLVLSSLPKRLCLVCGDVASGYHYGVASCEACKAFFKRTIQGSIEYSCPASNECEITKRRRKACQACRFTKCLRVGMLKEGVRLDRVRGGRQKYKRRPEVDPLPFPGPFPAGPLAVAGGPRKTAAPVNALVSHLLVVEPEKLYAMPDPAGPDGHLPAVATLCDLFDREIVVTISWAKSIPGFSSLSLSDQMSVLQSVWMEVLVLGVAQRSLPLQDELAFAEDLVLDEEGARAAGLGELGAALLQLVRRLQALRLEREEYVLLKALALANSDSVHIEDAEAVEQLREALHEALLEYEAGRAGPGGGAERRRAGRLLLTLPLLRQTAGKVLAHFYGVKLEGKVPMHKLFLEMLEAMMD
# Chain of Paired box protein Pax-6 (Homo sapiens) (P26367 whole entry, looked up): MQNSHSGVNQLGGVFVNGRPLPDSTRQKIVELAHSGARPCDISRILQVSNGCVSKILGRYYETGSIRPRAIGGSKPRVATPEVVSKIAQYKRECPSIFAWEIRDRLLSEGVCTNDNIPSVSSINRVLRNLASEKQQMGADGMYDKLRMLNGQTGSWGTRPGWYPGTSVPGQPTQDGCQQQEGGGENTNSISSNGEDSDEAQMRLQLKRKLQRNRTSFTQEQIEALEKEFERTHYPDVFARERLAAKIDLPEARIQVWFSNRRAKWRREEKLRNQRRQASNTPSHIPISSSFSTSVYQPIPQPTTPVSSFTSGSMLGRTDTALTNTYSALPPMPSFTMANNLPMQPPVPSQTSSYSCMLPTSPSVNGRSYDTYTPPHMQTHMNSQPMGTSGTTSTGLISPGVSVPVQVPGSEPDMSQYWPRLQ
# Chain of X-box-binding protein 1 (Homo sapiens) (P17861 whole entry, looked up, the tested form may be a part): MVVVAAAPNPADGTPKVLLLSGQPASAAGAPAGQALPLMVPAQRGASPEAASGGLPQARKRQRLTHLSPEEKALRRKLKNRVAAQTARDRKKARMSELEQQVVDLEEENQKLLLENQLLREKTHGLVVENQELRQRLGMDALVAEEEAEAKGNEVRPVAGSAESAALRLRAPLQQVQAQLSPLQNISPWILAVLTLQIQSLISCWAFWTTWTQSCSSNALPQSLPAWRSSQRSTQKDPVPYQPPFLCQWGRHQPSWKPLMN
# Chain of Estrogen-related receptor gamma (Homo sapiens) (P62508 whole entry, looked up, the tested form may be a part): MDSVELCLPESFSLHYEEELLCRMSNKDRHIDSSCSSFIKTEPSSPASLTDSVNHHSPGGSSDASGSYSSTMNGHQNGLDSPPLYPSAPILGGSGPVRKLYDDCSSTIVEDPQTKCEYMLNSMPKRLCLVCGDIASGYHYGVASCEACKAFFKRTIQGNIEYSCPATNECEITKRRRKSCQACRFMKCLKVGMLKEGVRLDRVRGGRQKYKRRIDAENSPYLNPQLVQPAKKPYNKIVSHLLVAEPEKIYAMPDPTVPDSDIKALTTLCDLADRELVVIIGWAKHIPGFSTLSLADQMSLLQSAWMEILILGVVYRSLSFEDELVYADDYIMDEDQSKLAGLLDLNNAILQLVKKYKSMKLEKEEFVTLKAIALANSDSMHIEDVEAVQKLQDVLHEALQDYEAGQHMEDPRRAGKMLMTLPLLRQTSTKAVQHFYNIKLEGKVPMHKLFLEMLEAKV
smiles,measurement,setting,value
CCCCCCCCOC(=O)c1cc(O)c(O)c(O)c1,outcome,[1],inactive
same,AC50,[2],11.1 µM (active)
same,outcome,[3],inactive
same,outcome,[4],inactive
same,outcome,[5],inactive
same,outcome,[6],inactive
same,outcome,[7],inactive
same,outcome,[8],inactive
same,outcome,[9],inactive
same,outcome,[10],inactive
same,outcome,[11],inactive
same,outcome,[12],inactive
same,outcome,[13],inactive
same,AC50,[14],20 µM (active)
same,outcome,[15],inactive
CC[C@@H]1C[C@H](N(Cc2cc(C(F)(F)F)cc(C(F)(F)F)c2)C(C)=O)c2cc(C(F)(F)F)ccc2N1C(=O)OC(C)C,outcome,[1],inactive
same,AC50,[2],0.0676 µM (active)
same,outcome,[3],inactive
same,outcome,[4],inactive
same,outcome,[5],inactive
same,outcome,[6],inactive
same,outcome,[7],inactive
same,outcome,[8],inactive
same,outcome,[9],inactive
same,outcome,[16],inactive
same,outcome,[10],inactive
same,outcome,[11],inactive
same,AC50,[12],0.119 µM (active)
same,outcome,[13],inactive
same,AC50,[14],100 µM (active)
same,outcome,[15],inactive
same,outcome,[17],inactive
CO[C@H]1/C=C/O[C@@]2(C)Oc3c(C)c(O)c4c(O)c(c(/C=N/N5CCN(C)CC5)c(O)c4c3C2=O)NC(=O)/C(C)=C\C=C\[C@H](C)[C@H](O)[C@@H](C)[C@@H](O)[C@@H](C)[C@H](OC(C)=O)[C@@H]1C,outcome,[1],inactive
same,AC50,[2],461 nM (active) and 369 nM (active)
same,outcome,[3],inactive
same,outcome,[4],inactive
same,outcome,[5],inactive
same,outcome,[6],inactive
same,outcome,[7],inactive
same,outcome,[8],inactive
same,outcome,[9],inactive
same,outcome,[16],inactive
same,outcome,[10],inactive
same,outcome,[11],inactive
same,AC50,[12],1.38 µM (active)
same,outcome,[12],inactive
same,outcome,[18],inactive
same,outcome,[15],inactive
same,outcome,[17],inactive
O=c1c(-c2ccc(O)cc2)coc2cc(O)cc(O)c12,outcome,[1],inactive
same,AC50,[2],27.9 µM (active)
same,outcome,[2],inactive
same,AC50,[3],14.7 µM (active) and 66.3 µM (active) and 50 µM (active)
same,outcome,[3],inactive
same,outcome,[4],inactive
same,outcome,[5],inactive
same,AC50,[6],58.4 µM (active) and 80.7 µM (active)
same,outcome,[6],inactive
same,AC50,[7],28.2 µM (active) [middle of 4 runs]
same,outcome,[8],inactive
same,outcome,[9],inactive
same,AC50,[10],77.3 µM (active) and 100 µM (active) and 27 µM (active)
same,outcome,[10],inactive
same,outcome,[11],inactive
same,AC50,[12],61.3 µM (active)
same,outcome,[12],inactive
same,outcome,[13],inactive
same,outcome,[15],inactive
same,outcome,[17],inactive
O=C=NCCCCCCN=C=O,outcome,[1],inactive
same,outcome,[2],inactive
same,outcome,[3],inactive
same,outcome,[4],inactive
same,outcome,[5],inactive
same,outcome,[6],inactive
same,outcome,[7],inactive
same,outcome,[8],inactive
same,outcome,[9],inactive
same,outcome,[16],inactive
same,outcome,[10],inactive
same,outcome,[11],inactive
same,outcome,[12],inactive
same,outcome,[14],inactive
same,outcome,[15],inactive
same,outcome,[17],inactive
CC(C)(O)c1ccc(CNC(=O)c2cccnc2Oc2ccc3nonc3c2)cc1,outcome,[1],inactive
same,AC50,[2],7.65 µM (active)
same,outcome,[3],inactive
same,outcome,[4],inactive
same,outcome,[5],inactive
same,outcome,[6],inactive
same,AC50,[7],50.9 µM (active)
same,outcome,[8],inactive
same,outcome,[9],inactive
same,outcome,[10],inactive
same,outcome,[11],inactive
same,AC50,[12],33.2 µM (active)
same,outcome,[13],inactive
same,outcome,[14],inactive
same,outcome,[18],inactive
same,outcome,[15],inactive
CC[C@H](NC(=O)c1cc(F)ccc1NS(=O)(=O)c1cccc2cccnc12)c1ccccc1,outcome,[1],inactive
same,AC50,[2],0.0144 µM (active)
same,outcome,[3],inactive
same,outcome,[4],inactive
same,outcome,[5],inactive
same,outcome,[6],inactive
same,AC50,[7],27.1 µM (active)
same,outcome,[8],inactive
same,outcome,[9],inactive
same,outcome,[16],inactive
same,outcome,[10],inactive
same,outcome,[11],inactive
same,AC50,[12],0.209 µM (active)
same,outcome,[14],inactive
same,outcome,[18],inactive
same,outcome,[15],inactive
same,outcome,[17],inactive
same,outcome,[19],inactive
